Source: PubChem BioAssay AID623901 (Broad Institute, 2012)
In all, about 340,000 compounds went through this assay and about 470 (0.14%) were called active.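 How the source made its calls: active means mean activation of 30% or more, with every replicate also reaching 30%; inconclusive means mean activation of 30% or more but some replicate falls short; inactive means the rest.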 Shown is part of a subset that was picked to be rich in actives.

assay: small molecules raising miR-122 sensor signal – cell-based, Huh7 psiCHECK-miR122, Renilla luciferase, single point, primary screen (AID 623901); details: 48 h, at 12.5 µM, hits give high values;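 further: 0% = median of neutral control wells and 100% = median of positive control wells; higher luciferase signal means stronger suppression of miR-122 activity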

activation, active:
COc1ccc(C(CCN(Cc2ccc(OC)c(OC)c2)C(=O)CCl)c2ccccc2)cc1 (stereo unspecified) 34.7%
COc1ccc(CN2CCOC2=O)cc1OC 44.5%
O=C(CNCCC1=CCCCC1)Nc1ccccc1N1CCCCCC1 76.7%
N=c1c2c(-c3ccccc3)c(-c3ccccc3)n(Cc3ccccc3)c2ncn1CCCO 42.7%

activation, inactive:
C[C@H](CO)N1C[C@H](C)[C@@H](CN(C)Cc2cncnc2)Oc2cc(-c3ccccc3)ccc2S1(=O)=O -27.5%
O=C(Nc1cc(F)ccc1F)N1C[C@H]2[C@@H](c3ccccc31)[C@@H](CO)N2C(=O)c1ccccc1 -133%
COc1ccc(NS(=O)(=O)c2ccc(NC(=S)NC(=O)CC(C)C)cc2)cc1 -161%
C[C@H]1CN([C@@H](C)CO)C(=O)c2cc(Br)cnc2O[C@H]1CN(C)Cc1cccc(F)c1 -14.9%
CCCC#Cc1ccc2c(c1)O[C@H](CN(C)C(=O)CC)[C@@H](C)CN([C@H](C)CO)S2(=O)=O -45.7%
C[C@H]1CN([C@@H](C)CO)S(=O)(=O)c2ccc(-c3ccccc3)cc2O[C@H]1CN(C)C(=O)CC1CC1 4.7%
C[C@@H]1CN([C@H](C)CO)C(=O)c2cc(-c3ccncc3)cnc2O[C@@H]1CN(C)C(=O)Cc1cccnc1 -6.69%
C[C@@H]1CN([C@@H](C)CO)S(=O)(=O)c2ccc(-c3ccc(C(=O)N(C)C)cc3)cc2O[C@@H]1CN(C)C(=O)Cc1ccccn1 -3.98%
C[C@H](CO)N1C[C@H](C)[C@@H](CN(C)C(=O)C2CC2)Oc2ncc(C#CC(C)(C)O)cc2C1=O 1.07%
COc1ccccc1-c1ccc2c(c1)O[C@H](CN(C)S(=O)(=O)c1ccc(C)cc1)[C@@H](C)CN([C@H](C)CO)S2(=O)=O 2.3%
Cc1ccc(-c2cnc3c(c2)C(=O)N([C@@H](C)CO)C[C@@H](C)[C@H](CN(C)Cc2ccccc2F)O3)cc1 -34.6%
C[C@@H]1CN([C@@H](C)CO)C(=O)c2cc(C3=CCCCC3)cnc2O[C@H]1CN(C)CC1CCOCC1 -37.5%
OCC(O)C1OCOC(C(O)CO)C1O (stereo unspecified) -93%
COc1ccc(-c2cc(NC(C)=O)c3ncc(-c4cc(OC)c(OC)c(OC)c4)n3c2)cn1 -107%
Cc1ccccc1-c1cnc2c(c1)C(=O)N([C@H](C)CO)C[C@H](C)[C@@H](CN(C)C(=O)c1ccccc1)O2 2.61%
Cc1ccc(C(=O)Nc2ccccc2-c2ccccc2)cc1S(=O)(=O)Nc1ccccc1 -94%
C[C@H](CO)N1C[C@H](C)[C@H](CN(C)C(=O)Nc2ccc3c(c2)OCO3)Oc2ncc(C#Cc3cccc(F)c3)cc2C1=O 5.6%
